PLK1 PBD block = qHTS for Inhibitors of PLK1-PDB (polo-like kinase 1 - polo-box domain): Primary Screen. 360,000 tested, 2.8% active. Serine/threonine-protein kinase PLK1 (Homo sapiens), P53350. Plk1 PBD binding of FITC phosphopeptide, fluorescence polarization. AID 720504, 2013. Potency, µM, without a hit: max response, negative = inhibition, most hits filed as inhibitors; note: potency is the fitted concentration of half-maximal effect; series mostly up to about 57 µM; % is set by controls: 0 for no effect and ±100 for the full control effect; nearly all actives have a fitted effect of over 65% in size
12-LOX inh = Primary qHTS assay for inhibitors of human arachidonate 12S-lipoxygenase (ALOX12): Round 2 | Polyunsaturated fatty acid lipoxygenase ALOX12 (Homo sapiens), P18054 | purified 12hLO, xylenol orange hydroperoxide absorbance | Potency, µM (top dose mostly 108 µM), inactives show at the highest dose activity change, negative = inhibition, usual class: inhibitors | 580,000 tested, 1.1% active | AID 1671190, 2021; note: potency is the fitted concentration of half-maximal effect; % is set by controls: 0 for no effect and ±100 for the full control effect
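Purified human 12hLO at 150 nM in 25 mM Hepes, 0.01% Triton X-100, pH 7.0, preincubated 15 min at room temperature with compound. Reaction started with 40 uM arachidonic acid, 30 min at room temperature. Hydroperoxide measured by Fe-xylenol orange, 573/405 nm absorbance ratio.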
G9a inh-1 = qHTS Assay for Inhibitors of Histone Lysine Methyltransferase G9a; G9a H3K9 monomethylation, AlphaScreen, 2 h; Histone-lysine N-methyltransferase EHMT2 (Homo sapiens), Q96KQ7; Potency, µM (titrated, usually from 102 µM), for inactives: at the highest dose activity, negative = inhibition, hits mostly inhibitors; 350,000 tested, 8.8% active; AID 504332, 2011; note: potency is the fitted concentration of half-maximal effect; % is set by controls: 0 for no effect and ±100 for the full control effect; nearly all actives have a fitted effect of over 75% in size
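Quantitative HTS format: methyltransferase activity on a biotin-tagged H3K9 peptide is measured by AlphaScreen, using a rabbit anti-monomethyl-H3K9 antibody with streptavidin donor and anti-IgG acceptor beads. Final levels are 20 nM enzyme, 500 nM peptide, 20 uM SAM; 2 h RT.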
BAZ2B inh = qHTS Assay for Inhibitors of BAZ2B. AlphaScreen BAZ2B-H3K14Ac peptide displacement. Potency, µM (top dose mostly 114 µM), for inactives: top-dose activity change, negative = inhibition, hits mostly inhibitors. 360,000 tested, 4.4% active. AID 504333, 2011; note: potency is the fitted concentration of half-maximal effect; % is set by controls: 0 for no effect and ±100 for the full control effect; nearly all actives have a fitted effect of over 60% in size
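BAZ2B (50 nM) with biotin-H3(5-23)K14Ac peptide (50 nM) in PBS pH 7.4, 0.01% Tween-20, preformed 30 min, then compound 30 min at room temperature; top concentration 110uM. AlphaScreen streptavidin donor/nickel chelate acceptor beads (10 ug/mL final), 20 min dark, signal read.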
HP1b binding inh = HTS for Inhibitors of HP1-beta Chromodomain Interactions with Methylated Histone Tails; AlphaScreen HP1-beta / biotin-H3K9me3 peptide binding; Potency, µM (highest dose often 114 µM), for the others: top-dose activity change, negative = inhibition, actives largely listed as inhibitors; 390,000 tested, 0.56% active; AID 540317, 2011; note: potency is the fitted concentration of half-maximal effect; nearly all actives have a fitted effect of over 70% in size
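AlphaScreen: HP1-beta (50 nM) preformed 30 min with biotin-H3(1-18)K9me3 peptide (50 nM) in PBS pH 7.4, 0.01% Tween-20. Compound added for 30 min at RT, then streptavidin donor/nickel chelate acceptor beads (10 ug/mL) for 30 min.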
JMJD2A Tudor inh = qHTS Assay for Inhibitors of JMJD2A-Tudor Domain; 390,000 tested, 4.4% active; AlphaScreen JMJD2A-Tudor / H3K4me3 peptide binding; Potency, µM (highest dose often 114 µM), without a hit: at the top dose activity change, negative = inhibition, most hits filed as inhibitors; note: potency is the fitted concentration of half-maximal effect; % is set by controls: 0 for no effect and ±100 for the full control effect; nearly all actives have a fitted effect of over 50% in size
Target sequence (O75164 whole entry, looked up, the tested form may be a part): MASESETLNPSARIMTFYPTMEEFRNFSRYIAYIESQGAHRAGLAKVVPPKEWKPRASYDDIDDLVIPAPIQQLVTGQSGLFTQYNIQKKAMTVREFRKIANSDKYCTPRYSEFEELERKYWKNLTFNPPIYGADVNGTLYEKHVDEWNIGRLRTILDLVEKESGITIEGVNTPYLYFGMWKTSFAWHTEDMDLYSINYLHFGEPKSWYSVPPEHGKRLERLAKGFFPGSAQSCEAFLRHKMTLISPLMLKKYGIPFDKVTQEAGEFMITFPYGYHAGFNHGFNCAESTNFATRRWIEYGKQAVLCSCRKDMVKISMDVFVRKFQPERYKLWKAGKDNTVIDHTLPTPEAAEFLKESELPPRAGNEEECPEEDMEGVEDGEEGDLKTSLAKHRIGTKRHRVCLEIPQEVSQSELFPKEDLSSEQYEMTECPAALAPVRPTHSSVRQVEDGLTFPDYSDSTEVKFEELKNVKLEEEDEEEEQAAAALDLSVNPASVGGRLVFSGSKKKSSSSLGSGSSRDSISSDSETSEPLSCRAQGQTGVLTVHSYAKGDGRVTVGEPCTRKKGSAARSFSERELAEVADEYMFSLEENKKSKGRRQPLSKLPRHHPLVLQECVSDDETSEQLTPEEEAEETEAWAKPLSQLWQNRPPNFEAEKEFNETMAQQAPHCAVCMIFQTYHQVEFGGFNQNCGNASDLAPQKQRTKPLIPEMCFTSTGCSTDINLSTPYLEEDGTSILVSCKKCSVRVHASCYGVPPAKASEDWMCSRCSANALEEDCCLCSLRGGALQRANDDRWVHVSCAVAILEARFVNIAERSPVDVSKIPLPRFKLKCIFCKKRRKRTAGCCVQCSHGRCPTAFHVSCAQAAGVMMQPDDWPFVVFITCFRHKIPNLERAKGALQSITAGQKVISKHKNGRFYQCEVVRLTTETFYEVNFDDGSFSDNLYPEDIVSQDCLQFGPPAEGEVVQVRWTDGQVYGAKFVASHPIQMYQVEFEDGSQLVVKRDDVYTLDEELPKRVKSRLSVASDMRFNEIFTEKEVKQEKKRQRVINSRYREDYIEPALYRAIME
JMJD2E confirm = Confirmation qHTS Assay for Inhibitors of Human Jumonji Domain Containing 2E (JMJD2E). shares compounds with JMJD2A Tudor inh. AID 2677, 2010. Potency, µM (series often up to 56.8 µM), for inactives: at the top dose activity change, negative = inhibition, actives largely listed as inhibitors. 140 tested, 93% active. Recombinant JMJD2E, FDH-coupled NADH fluorescence (FDH is formaldehyde dehydrogenase)
FDH counter = Counterscreen for JMJD2E Inhibitors: qHTS Assay for Inhibitors of Formaldehyde Dehydrogenase (FDH). shares compounds with JMJD2A Tudor inh. FDH enzyme assay, NADH fluorescence kinetic. Potency, µM (doses to about 56.7 µM), inactives show at the top dose activity, negative = inhibition, actives largely listed as inhibitors. 140 tested, 10% active. AID 2680, 2010
G9a inh-2 = qHTS Assay for Inhibitors of Histone Lysine Methyltransferase G9a: Hit Confirmation. shares compounds with JMJD2A Tudor inh. G9a H3K9 monomethylation, AlphaScreen, 2 h. Potency, µM, hits mostly inhibitors. 370 tested, 89% active. AID 588344, 2011; note: potency is the fitted concentration of half-maximal effect; nearly all actives have a fitted effect of over 65% in size
RGS4 confirm = qHTS for Inhibitors of Regulator of G Protein Signaling(RGS) 4: Hit Validation. shares compounds with JMJD2A Tudor inh. RGS4 GAP activity, Transcreener GDP fluorescence polarization. Potency, µM, most hits filed as inhibitors. 25 tested, 80% active. AID 602388, 2012
* marks the source's active call; other numbers are inactive results; i = inactive; u = inconclusive; x = not tested or not shown; [ ] = remark or other dose. A selection: hits, their analogues and other compounds. The true share with any hit is near 9%. Calls come from the whole dose curve; as a rule, active = well fitted curve in the direction sought with a large enough effect; inconclusive = small, poorly fitted or top-dose-only effect, or another doubt; inactive = no such curve, though single readings can be large; an effect the other way counts as inactive or inconclusive.

SMILES	PLK1 PBD block	12-LOX inh	G9a inh-1	BAZ2B inh	HP1b binding inh	JMJD2A Tudor inh	G9a inh-2	others
CN(C(=O)COC(=O)c1ccc(Cl)c(S(=O)(=O)NCc2ccccc2)c1)C1CCS(=O)(=O)C1 (stereo not drawn)	1%	204%	x	x	45%	-3%	x
CCOC(=O)C1CCN(C(=O)Cc2cccc3ccccc23)CC1	0%	u	u	12%	24%	2%	18*
COC(=O)C1=C(C)NC(=O)/C1=C\c1ccc2c(c1)OCO2	-13%	-15%	x	-29%	20%	-6%	x
c1ccc(CN2C3=NCCCN3c3ccccc32)cc1	-6%	-13%	-3%[59 µM]	-3%	16%	-16%	x
Oc1ccc(NCc2ccccc2OCc2ccccc2F)cc1	-11%	251%	3.2µM*	45µM*	u	56µM*	x	JMJD2E confirm=20µM*;FDH counter=u
O=C(NCc1ccco1)c1cccc(NS(=O)(=O)c2cccc(F)c2)c1	6%	15%	-11%[59 µM]	-27%	26%	-8%	x
Cc1ccc(N(C(=O)c2ccc(S(=O)(=O)N3CCOCC3)cc2)C2C=CS(=O)(=O)C2)cc1C (stereo not drawn)	1%	8%	-6%	4%	62%	-4%	x
CCCCn1c(-c2cccc(Br)c2)nc2cc3[nH]c(=O)c(C(C)C)nc3cc21	-13%	13%	u	1%	66%	-9%	x
CCOc1ccc(CNc2ccc3c(c2)nc(C)n3C)cc1	-7%	-2%	1.6µM*	-9%	-10%	-35%	6.3*
CN(C)c1ccc(CNc2ccc3c(c2)ncn3C)cc1	-13%	3%	u	18µM*	20µM*	18µM*	10*
CCc1nnc(NS(=O)(=O)c2ccc(NS(=O)(=O)c3ccc(NC(C)=O)cc3)cc2)s1	x	x	-4%	-2%	x	x	x
Cc1ccc(OCCSc2ncccn2)c(C)c1	-8%	24%	298%	83%	89%	64%	x
CCOc1ccc(NC(=O)c2c(NCc3cccnc3)sc3c2CCCC3)cc1	x	u	2.8µM*	-29%	-11%	22µM*	1.6*
CNC(=O)NC(=O)CSc1ccc(S(=O)(=O)N2CCOCC2)cn1	3%	u	u	-3%	47%	2%	5*
CCCCn1cnc2cc(NCc3ccc(OCC)cc3)ccc21	x	-11%	2.5µM*	22µM*	u	40µM*	6.5*
COc1ccccc1NC(=O)CN1C(=O)C(C)SC(C)C1=O (stereo not drawn)	-20%	-1%	10%	-3%	36%	-5%	x
O=S(=O)(c1ccccc1)N1CCCN(S(=O)(=O)c2ccccc2)CC1	-8%	0%	1%	1%	31%	0%	x
Oc1ccc(NCc2ccccc2OCc2ccccc2Cl)cc1	x	6%	u	25µM*	-10%	u	11*
CCCn1cnc2cc(NCc3ccccc3OCC)ccc21	x	-16%	1.8µM*	40µM*	u	56µM*	2.6*
Clc1cccc(NCc2nnc(SCc3ccc(Cl)cc3Cl)o2)c1	-9%	8%	53%[59 µM]	42%	131%	34%	x
O=C(Nc1ccc(N2CCN(c3ccc(O)cc3)CC2)cc1)Oc1ccccc1	-1%	u	0.89µM*	-30%	-4%	-27%	0.2*
O=C(COc1ccc(Cl)cc1)Nc1sc2c(c1C(=O)Nc1cccc(Cl)c1)CCCC2	x	u	1.8µM*	u	u	71µM*	3.6*
COCc1nnc(NC(=O)CCCOc2ccccc2)s1	-2%	-14%	5%[12.7 µM]	-2%	37%	-26%	x
CN(C)c1ccc(NC(=O)Nc2cccc3ccccc23)cc1	u	-18%	2.8µM*	u	-14%	-15%[11.4 µM]	1.1*
Cc1ccc(C2Cn3nnc(C(=O)N4CCN(c5cccc(C)c5)CC4)c3CO2)cc1 (stereo not drawn)	x	36%	x	x	x	x	x
SMILES	PLK1 PBD block	12-LOX inh	G9a inh-1	BAZ2B inh	HP1b binding inh	JMJD2A Tudor inh	G9a inh-2	others
Cc1csc(SCC(=O)Nc2oc(C)c3c(C)n[nH]c(=O)c23)n1	-17%	-29%	u	-5%	40%	-6%	x
CCOC(=O)c1c(NC(=O)Cn2nnc(-c3ccc(Cl)cc3)n2)sc(C)c1C	3%	0%	x	3%	24%	22%	x
Cn1nnnc1SCC(=O)Nc1ccc(Br)cc1Cl	-2%	3%	2µM*	-24%	43%	9%	u
O=[N+]([O-])c1ccc(NC2CCN(Cc3ccccc3)CC2)c([N+](=O)[O-])c1	2%	-21%	u	u	u	-72%	x
O=S(=O)(NCC(c1cccnc1)N1CCN(c2ccc(F)cc2)CC1)c1cc(F)ccc1F (stereo not drawn)	-1%	21%	x	x	11%	u	x
CCN(Cc1ccncc1)Cc1c(O)ccc2cc(Br)ccc12	11µM*	u	2µM*	x	u	45µM*	2.8*	RGS4 confirm=17*
CCOC(=O)Nc1ccc(OC)c([N+](=O)[O-])c1	8%	7%	19%	-5%	35%	-5%	x
CCN(c1ccc(NC(=O)CCc2nc3sc4c(c3c(=O)[nH]2)CCCC4)cc1)C(C)C	-9%	u	2.2µM*	-33%	-21%	u	2.2*
COc1ccc(-c2nnc3ccc(SCC(=O)NCC4CCCO4)nn23)cc1 (stereo not drawn)	-7%	x	9%[59 µM]	9%	28%	-12%	x
Cc1ccc(N(Cc2cc(=O)[nH]c3ccccc23)C(=O)c2ccco2)cc1	-14%	u	u	u	13%	29%	22*

Source: PubChem BioAssay
